About 2,000 (36%) of roughly 5,500 compounds were called active. Not shown: some 18% with an inconclusive outcome. Cut-off read from the data, not from the text of the source: active = normalized growth mostly below about 0.91 (no sharp cut-off); inconclusive = no clear call, values can overlap the other calls; inactive = mostly above about 0.92. The list shows a part of the results.
Experiment: chemical genetic growth profiling, strain panel (AID 1159580);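 note: tested at 20 µM; growth read once vehicle control cultures reached saturation at 30 °C; 1 = growth at the plate median or of vehicle wells; lower values mean less growth of the strain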
Conditions: S. cerevisiae deletion strains, growth OD
[1] = locus YGR078C, strain PAC10, active compounds read low
[2] = locus YNL322C, strain KRE1, active compounds read low
[3] = locus YPL241C, strain CIN2, active compounds read low
[4] = locus YAL013W, strain DEP1, active compounds read low
[5] = locus YBR229C, strain ROT2, active compounds read low
[6] = locus YCL061C, strain MRC1, active compounds read low
[7] = locus YDL101C, strain DUN1, active compounds read low
[8] = locus YDR150W, strain NUM1, active compounds read low
[9] = locus YEL061C, strain CIN8, active compounds read low
[10] = locus YHR030C, strain SLT2, active compounds read low
[11] = locus YHR087W, strain rtc3, active compounds read low
[12] = locus YJR043C, strain POL32, active compounds read low
[13] = locus YJR075W, strain HOC1, active compounds read low
[14] = locus YLR039C, strain RIC1, active compounds read low
[15] = locus YLR058C, strain SHM2 (second series), active compounds read low
[16] = locus YLR085C, strain ARP6, active compounds read low
[17] = locus YLR262C, strain YPT6, active compounds read low
[18] = locus YML094W, strain GIM5, active compounds read low
[19] = locus YMR219W, strain ESC1, active compounds read low
[20] = locus YMR263W, strain SAP30, active compounds read low
[21] = locus YMR307W, strain GAS1, active compounds read low
[22] = locus YNL153C, strain GIM3, active compounds read low
[23] = locus YNL298W, strain CLA4 (second series), active compounds read low
[24] = locus YNR030W, strain Alg12, active compounds read low
[25] = locus YPL055C, strain LGE1, active compounds read low
[26] = locus YPR135W, strain CTF4, active compounds read low

Measured: normalized growth

CCCCS(=N)(=O)CC[C@H](N)C(=O)O (stereo partly specified)
inactive: locus YAL040C, strain CLN3, active compounds read low 0.986 | locus YDR363W, strain ESC2, active compounds read low 0.99 | locus YER002W, strain NOP16, active compounds read low 1.01 | [1] 0.995 | locus YNL175C, strain NOP13, active compounds read low 0.984 | locus YNL197C, strain WHI3, active compounds read low 0.991 | locus YNL224C, strain SQS1, active compounds read low 0.983 | [2] 0.994 | locus YOR083W, strain WHI5 (second series), active compounds read low 0.977 | [3] 1

COc1ccc(C(=O)c2sc(Nc3ccccc3)nc2-c2ccccc2)cc1
inactive: [4] 0.999 | [5] 0.979 | [6] 1 | [7] 1 | [8] 1.01 | [9] 0.96 | [1] 0.994 | [10] 0.907 | [11] 0.958 | [12] 0.988 | [13] 0.975 | locus YKL190W, strain CNB1, active compounds read low 0.997 | [14] 0.825 | [15] 1.02 | [16] 0.853 | [17] 0.993 | [18] 0.927 | [19] 0.976 | [20] 0.971 | [21] 0.925 | [22] 1.03 | [23] 0.953 | [2] 0.989 | [24] 0.913 | locus YOL006C, strain TOP1, active compounds read low 0.893 | [25] 0.916 | [3] 0.898 | [26] 0.857

COc1ccc2c(c1)CCc1sc(NC(=O)c3ccco3)nc1-2
active: [10] 0.757 | locus YLR113W, strain HOG1, active compounds read low 0.823
inactive: locus YAR019C, strain CDC15, active compounds read low 0.957 | locus YBL105C, strain PKC1, active compounds read low 0.961 | locus YBR135W, strain CKS1, active compounds read low 0.953 | locus YBR136W, strain MEC1, active compounds read low 0.969 | locus YBR160W, strain CDC28, active compounds read low 0.965 | locus YDL017W, strain CDC7, active compounds read low 0.971 | locus YDL028C, strain MPS1, active compounds read low 0.971 | [7] 0.993 | locus YDL108W, strain KIN28, active compounds read low 0.947 | locus YDL132W, strain cdc53, active compounds read low 0.97 | locus YDL214C, strain PRR2, active compounds read low 0.901 | locus YDR052C, strain DBF4, active compounds read low 0.969 | locus YDR054C, strain cdc34, active compounds read low 0.955 | locus YDR226W, strain ADK1, active compounds read low 0.957 | locus YDR477W, strain SNF1, active compounds read low 0.889 | locus YER123W, strain YCK3, active compounds read low 0.858 | locus YER133W, strain GLC7, active compounds read low 0.872 | locus YFL009W, strain cdc4, active compounds read low 0.963 | locus YFL029C, strain CAK1, active compounds read low 0.959 | locus YFR003C, strain YPI1, active compounds read low 0.964 | locus YFR019W, strain FAB1, active compounds read low 0.996 | locus YFR028C, strain CDC14, active compounds read low 0.95 | locus YGR040W, strain KSS1, active compounds read low 0.872 | locus YGR052W, strain FMP48, active compounds read low 0.94 | locus YGR092W, strain DBF2, active compounds read low 0.803 | locus YHR079C, strain IRE1, active compounds read low 0.952 | locus YHR082C, strain KSP1, active compounds read low 0.918 | locus YHR205W, strain SCH9, active compounds read low 0.921 | locus YIL147C, strain SLN1, active compounds read low 0.957 | locus YJL095W, strain BCK1, active compounds read low 0.895 | locus YJL128C, strain PBS2, active compounds read low 0.934 | locus YJL157C, strain FAR1, active compounds read low 0.889 | locus YJR016C, strain ILV3, active compounds read low 0.961 | locus YJR066W, strain TOR1 (second series), active compounds read low 0.872 | locus YJR066W, strain TOR1, active compounds read low 0.924 | locus YKL048C, strain ELM1, active compounds read low 0.959 | locus YKL067W, strain YNK1, active compounds read low 0.92 | locus YKL101W, strain HSL1, active compounds read low 0.941 | locus YKL193C, strain SDS22, active compounds read low 0.95 | locus YKL203C, strain TOR2, active compounds read low 0.951 | locus YLR133W, strain CKI1, active compounds read low 0.93 | locus YLR403W, strain SFP1, active compounds read low 0.915 | locus YML070W, strain DAK1, active compounds read low 0.88 | locus YMR001C, strain CDC5, active compounds read low 0.946 | locus YMR205C, strain PFK2 (second series), active compounds read low 0.927 | locus YMR277W, strain FCP1, active compounds read low 0.954 | locus YNL006W, strain LST8, active compounds read low 0.967 | locus YNL020C, strain ARK1, active compounds read low 0.928 | locus YNL161W, strain CBK1, active compounds read low 0.96 | locus YNL183C, strain NPR1, active compounds read low 0.938 | locus YNL207W, strain RIO2, active compounds read low 0.96 | locus YNL222W, strain SSU72, active compounds read low 0.957 | locus YNL307C, strain MCK1 (second series), active compounds read low 0.94 | locus YOL078W, strain AVO1, active compounds read low 0.961 | locus YOL136C, strain PFK27, active compounds read low 0.882 | locus YOR061W, strain CKA2, active compounds read low 0.887 | locus YOR119C, strain RIO1, active compounds read low 0.865 | locus YOR231W, strain MKK1, active compounds read low 0.932 | locus YOR329C, strain SCD5, active compounds read low 0.969 | locus YPL031C, strain PHO85, active compounds read low 0.828 | locus YPL153C, strain RAD53, active compounds read low 0.845 | locus YPL204W, strain HRR25, active compounds read low 0.896 | locus YPL209C, strain IPL1, active compounds read low 0.968 | locus YPL256C, strain CLN2, active compounds read low 0.918 | locus YPR025C, strain CCL1, active compounds read low 0.953 | locus YPR106W, strain ISR1, active compounds read low 0.969 | locus YPR111W, strain DBF20, active compounds read low 0.967 | strain NNK1, active compounds read low 0.973 | strain TSCII, active compounds read low 0.959

Cc1onc2c(=O)n(-c3ccccc3)nc(-c3ccccc3)c12
active: [10] 0.517 | [13] 0.622 | [14] 0.57 | [16] 0.769 | [17] 0.574 | [21] 0.568 | [2] 0.929
inactive: [4] 0.98 | [5] 0.983 | [6] 0.98 | [7] 0.954 | locus YDL134C, strain PPH21, active compounds read low 0.981 | [8] 0.934 | [9] 0.968 | [1] 0.947 | [11] 0.978 | [12] 1.01 | [15] 0.984 | [18] 0.978 | [19] 0.955 | [20] 0.974 | [22] 1 | [23] 0.911 | [24] 0.945 | [25] 1.02 | [3] 0.959 | [26] 0.68

Reference: PubChem BioAssay AID1159580 (chemical genetic matrix, 2015)
